Screens as filed in PubChem.
In the library only some 4.1% were active in any assay of this set; here they are far more common.
hgDAF12 agonist – H. glycines DAF-12 receptor agonists, primary screen, cell-based, luminescence, HEK293, GAL4 fusion, UAS-luciferase; Nuclear hormone receptor DAF-12 (Heterodera glycines), GAL4 fusion; HEK293 GAL4-hgDAF12 UAS-luciferase reporter, agonist luminescence; normalized to butyrate control; activation, % at 6.8 µM; 370,000 tested, 1.8% active;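 active = activation above a cutoff set at the mean of all screened compounds plus 3 SD, cut at about 10% in these data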
DAX1 inh-1 – DAX1 (NR0B1) inhibitors, primary screen, cell-based, HEK293, Gal4-DAX1, luciferase luminescence | Nuclear receptor subfamily 0 group B member 1 (Homo sapiens), P51843 | HEK293 Gal4-DAX1 luciferase reporter | inhibition, % at 6.75 µM | 340,000 tested, 0.99% active;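 active = inhibition above the mean over all tested compounds plus 3 SD, cut at about 4.2% in these data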;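 also: inhibition shows as a rise in luminescence from relieved DAX1 repression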
Target sequence (P51843 207-470 limits assumed): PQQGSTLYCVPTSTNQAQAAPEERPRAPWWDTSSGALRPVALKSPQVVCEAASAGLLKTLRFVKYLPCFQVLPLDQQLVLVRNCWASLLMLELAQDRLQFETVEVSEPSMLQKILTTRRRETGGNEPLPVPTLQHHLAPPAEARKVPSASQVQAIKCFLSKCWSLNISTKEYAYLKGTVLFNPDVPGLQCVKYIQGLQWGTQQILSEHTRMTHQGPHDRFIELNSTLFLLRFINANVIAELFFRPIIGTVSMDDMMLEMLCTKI
DAX1 inh-2 – DAX1 (NR0B1) inhibitors on StAR promoter, primary screen, cell-based, luminescence, SF-1 (NR5A1), full-length DAX-1 | HEK293T StAR-luciferase reporter, SF-1/DAX-1 repression relief | inhibition, % at 6.8 µM | 370,000 tested, 1.1% active;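 active = inhibition above the mean over all tested compounds plus 3 SD, cut at about 3.6% in these data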;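 also: higher inhibition means more luminescence from relief of DAX-1 repression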
ssDAF-12 act – S. stercoralis DAF-12 nuclear receptor activators, primary screen, cell-based, luminescence, HEK293, GRIP1 co-expression, lit1-tk-luc; 370,000 tested, 1% active; HEK293 ssDAF-12/GRIP1 lit1-tk-luc reporter; % of 3 µM dafachronic acid response; Nuclear hormone receptor DAF-12 (Strongyloides stercoralis); activation, % at 6.8 µM;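 active = activation above the mean over all tested compounds plus 3 SD, cut at about 0.9% in these data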
hcDAF12 agonist – H. contortus DAF-12 nuclear receptor activators, primary screen, cell-based, luminescence, HEK293, lit1-tk-luc reporter; AID 652067, 2013; HEK293 hcDAF-12 lit1-tk-luc reporter; 0% DMSO, 100% Δ7-dafachronic acid; 370,000 tested, 1.4% active; activation, % at 6.8 µM;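 active = activation above the mean of all tested compounds plus 3 SD, cut at about 5.5% in these data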
Of the large screens only hits and unclear results are named; the others gave an inactive call.

O=C(COC(=O)c1n[nH]c(=O)c2ccccc12)NC1CCCCC1	none
CC(NC(=O)NC(N)=O)(C(F)(F)F)C(F)(F)F	DAX1 inh-1 5.5
O=C(Nc1ccc(N2CCN(C(=O)c3ccccc3)CC2)cc1)c1ccc(Br)o1	none
C#CCNC(=O)C[C@@H]1C[C@@](CCC(=O)OCC)(C(=O)OCC)C2=CCCCN2C1=O	none (no result: DAX1 inh-1)
CC1CCCCC1NC(=O)c1cc2ccccc2o1 (stereo not drawn)	hgDAF12 agonist 11
C=C(C)C#CCNCc1ccccc1	none (no result: DAX1 inh-1)
CCc1cc2cc(C(=O)Nc3ccc(F)cc3)sc2s1	none
C/C(CC(=O)NCc1ccc(F)cc1)=N\NC(N)=S	DAX1 inh-1 4.8
Cc1ccc(C)c(-c2nc3ccc(N)cc3[nH]2)c1	none
N#C/C(Cn1c[n+](NC(=O)Nc2ccccc2)cn1)=N/O	DAX1 inh-1 4.7
O=C(CSc1nnc(-c2cccnc2)n1Cc1ccco1)Nc1ccc(F)cc1Cl	none (no result: DAX1 inh-1)
CCCCOc1ccc2c(c1)C(=O)c1cc(O)ccc1-2	hgDAF12 agonist 10.8
Cc1ccc(C(=O)N2CCN(C)CC2)cc1[N+](=O)[O-]	DAX1 inh-1 4.6
CCOc1ccccc1CN1CCNC(=O)C1CC(=O)N(C)CCC1CCOCC1 (stereo not drawn)	none
COCCCNC(=O)C(=O)Nc1ccc2c(c1)N(S(=O)(=O)c1cccs1)CCC2	DAX1 inh-2 4.2
COc1ccccc1C(CNC(=O)c1cccc(S(=O)(=O)NCc2ccccc2)c1)N(C)C (stereo not drawn)	DAX1 inh-1 4.8
CC(=O)c1cc(-c2ccccc2)n(CC(=O)NCc2ccc(Cl)cc2)c1C	none (no result: DAX1 inh-1)
COc1ccc(C(=O)C(=O)N2CCN(C(=O)c3ccccc3C(F)(F)F)CC2)cc1OC	none (no result: DAX1 inh-1)
O=C1c2ccccc2C(=O)C1c1ccncc1	DAX1 inh-2 4.0, hcDAF12 agonist 5.6
CC(=O)N1CCOc2cc(S(=O)(=O)NCc3ccc(F)cc3)c(C)cc21	DAX1 inh-1 5.6
COC(=O)c1ccc(NC(=O)C[n+]2ccccc2)cc1	ssDAF-12 act 1.8
O=C(NCCc1c[nH]c2ccccc12)c1cccnc1	ssDAF-12 act 1.9
N/C(=N\OC(=O)c1cc([N+](=O)[O-])ccc1Cl)c1ccccn1	none
Cc1cc(N2CCN(C(=O)OC(C)(C)C)C[C@@H]2C)ccc1N1CCN(Cc2ccccc2)[C@@H](C)C1	none (no result: DAX1 inh-1)
COC(=O)C1CN(Cc2ccc(C)cc2)CCS(=O)(=O)N1Cc1cn(Cc2ccc(OC)cc2)nn1 (stereo not drawn)	none (no result: DAX1 inh-1)
C/C(=N\NC(=O)c1ccncc1)c1cccc(NC(=O)c2ccc(C(C)(C)C)cc2)c1	none
Cc1ccc2n(n1)c(=O)c(Cc1ccccc1)c([O-])[n+]2-c1ccccc1	none
COc1ccc(NC(=O)CCCc2ccccc2)cc1OC	DAX1 inh-1 4.2
O=C(Nc1ccc(-c2ccc([N+](=O)[O-])cc2)cc1)c1ccccc1F	none
Cc1ccc2nc(SCC3CCCCO3)[nH]c2c1 (stereo not drawn)	hgDAF12 agonist 12.2
Cc1cc(=O)[nH]c2ccc(S(=O)(=O)Nc3ccccc3)cc12	DAX1 inh-1 4.2
COC(=O)[C@]12C[C@H](CC(=O)NCCCN3CCCC3=O)C(=O)N(Cc3ccc4c(c3)OCO4)C1=C[C@H](C(C)C)O[C@@H]2C1CC1	none (no result: DAX1 inh-1)
Cc1ccc(F)cc1C(=O)N1CCCC(c2cc(C(=O)NCc3ccccc3)no2)C1 (stereo not drawn)	DAX1 inh-2 4.0 (no result: DAX1 inh-1)
COc1ccc(OCc2cc(C(=O)NC(C)Cc3ccccn3)no2)c(Cl)c1 (stereo not drawn)	none
CCOc1cc(C(=O)Nc2cc(C)on2)cc(OCC)c1OCC	none
Cc1ccc(Nc2ncccc2C(=O)NCc2cccs2)c(C)c1	none
Cc1cccc2c1-c1sc(C(=O)N3CCc4ccccc4C3)cc1CO2	none
Cc1ccc(C(=O)C[n+]2cccc3ccccc32)cc1	ssDAF-12 act 1.7, hcDAF12 agonist 6.0
O=C(CNC(=O)c1ccc2c(c1)OCO2)NCCOc1ccc(Cl)cc1	none
NC(Cc1ccc(Cl)cc1)c1csc(Nc2ccc(C(F)(F)F)cn2)n1 (stereo not drawn)	none (no result: DAX1 inh-1)
CCCc1nnc(SCC(=O)N(CC)CC)n1CC1CCCO1 (stereo not drawn)	DAX1 inh-1 5.5
Nc1nc(SCC(=O)Nc2ccc(OCc3ccccc3)cc2)n[nH]1	DAX1 inh-1 5.2
COc1ccc(-c2nc(N=Nc3ccc(O)cc3)n[nH]2)cc1	none
O=C(O)CCCCn1c(SCc2ccccc2Cl)nc2ccsc2c1=O	DAX1 inh-1 4.7
COC(=O)N/N=C/c1ccc(-c2cccc(Cl)c2)o1	none
CN(Cc1ccccc1)c1ccc(C(CC(N)=O)NC(=O)c2ccccc2)cc1[N+](=O)[O-] (stereo not drawn)	none
O=C(Nc1nc2c(s1)CCCC2)C1COc2ccccc2O1 (stereo not drawn)	DAX1 inh-2 4.4
O=C(NC(c1ccccc1)c1ccccc1)C1CCCC1	ssDAF-12 act 1.4
COc1ccc(N/N=C(\C#N)C(=N)N2CCCCC2)cc1	DAX1 inh-1 6.4
CC1(C)CC(=O)N(CC(=O)N2CCN(c3ccc(F)cc3)CC2)c2ccccc2S1(=O)=O	none (no result: DAX1 inh-1)
O=C(Cc1ccccc1)Nc1ccc2c(c1)CCC2	none
COc1ccc(C(=O)O/N=C2\C(=O)N(C)c3ccccc32)cc1	none
O=C(Nc1cccc2c1[nH]c1ccccc12)C(F)(F)F	none
CC(=C1C(=O)c2ccccc2C1=O)N1CCc2ccccc2C1	hcDAF12 agonist 5.7
COc1cccc(CNC(=O)[C@H]2CCCN2C(=O)C2CCCN2C(=O)c2ccc(OC)c(F)c2)c1 (stereo partly drawn)	none (no result: DAX1 inh-1)
O=C(CSc1nnc(-c2ccncc2)o1)N1CCc2ccccc2C1	none
CCC(C)NS(=O)(=O)c1ccc2[nH]c(=O)oc2c1 (stereo not drawn)	none (no result: DAX1 inh-1)
CCCCC(=O)Nc1cnc(NC(=O)c2cccs2)cc1C	hgDAF12 agonist 12
O=C(CSc1nc2ccccc2n1Cc1ccccc1Cl)NN=C/C(Br)=C/c1ccccc1	none (no result: DAX1 inh-1)
COc1ccc(Cl)cc1NC(=O)Nc1ccc(Br)cn1	hcDAF12 agonist 6.0
CCOC(=O)c1ccc(Cl)c(NC(=O)c2ccc(-c3ccccc3)cc2)c1	none
CCCCNc1nc2c(S(=O)(=O)c3ccccc3)nnn2c2ccccc12	none
